Measured values as given in ChEMBL document CHEMBL3433997, “St. Jude Leishmania screening dataset” (2016).

These compounds were tested against Glucose transporter (Leishmania mexicana) (UniProt O61059) (assay: ST_JUDE_LEISH: Cytotoxicity at 2uM final concentration against transgenic Leishmania Mexicana promastigotes LmGT2 that are glucose transport deficient and complemented with the L. Mexicana glucose transporter 2. Activity is measured by DNA content using SYBR green in vitro).
Format: functional

Row | SMILES | inhibition [%]
1 | O=C(NCc1cccc(F)c1)c1ccc(O)c(-c2cc(Cl)cc(Cl)c2)c1 | 4.34
2 | OCC1CCN(Cc2ccc(-c3cccc(-c4nc5cc(F)ccc5[nH]4)c3)cc2)CC1 | -1.42
3 | N#Cc1ccc(N2CCN(Cc3ccc(-c4cccc(-c5nc6ccccc6[nH]5)c4)cc3)CC2)nc1 | 0
4 | Cc1cc(-c2ccnc(Nc3cccc(C#N)c3)n2)cc(C)c1O | 7.83
5 | CN1CCN(CCCN(Cc2cccc(-c3cccc(CNCc4ccc5c(c4)OCO5)c3)c2)C(=O)CCC2CCCC2)CC1 | 10.4
6 | CN(C)CCCNCc1ccc(-c2ccc(CNCCc3ccccc3)cc2)cc1 | -0.49
7 | O=C(NCC1CCN(Cc2cccc(C(F)(F)F)c2)C1)c1cc(-c2cccc(C(F)(F)F)c2)cs1 (stereo not given) | 5.94
8 | CCCCCCCN1CC[C@@H](CCCc2ccnc3ccc(OC)cc23)[C@@H](CCN)C1 | 0.84
9 | Clc1ccccc1OCc1ccccn1 | 2.66
10 | Cc1noc(C)c1-c1cccc(CNCc2ccc(-c3ccc(-c4nc5cccc(C)c5[nH]4)cc3)cc2)c1 | -0.62
11 | CCCCCCNC(=O)C(N)CCCC(N)C(=O)NCCCCCC (stereo not given) | 5.23
12 | Nc1c(Cl)cc(C(O)CNCCCCCCOCCC=C2CCOCC2)cc1Cl (stereo not given) | -1.31
13 | O=C(NCCN1CCCC1)c1ccc(-c2ccc(-c3nc4ccccc4[nH]3)s2)cc1 | 0.42
14 | COc1cccc2c(Nc3ccccc3C)nc(Nc3ccccc3C)nc12 | 4.14
15 | Cc1cc2nc(N/C(N)=N/C(=O)NC3CCCCC3)nc(C)c2cc1C | 0.78
16 | CC(C)NCc1ccc(-c2ccc(CN3CCCC(c4ccccc4)C3)cc2)c(C(=O)NCC2CCCCC2)c1 (stereo not given) | -6.06
17 | CC1(C)N=C(NC(=O)Nc2ccc([N+](=O)[O-])cc2)N=C(N)N1OCc1cccc2ccccc12 | 5.77
18 | COc1cc(C)nc2ccc(NC(=O)Nc3ccc([N+](=O)[O-])cc3C)cc12 | 3.97
19 | Cc1cc(CNCCCCCNCc2cccc([N+](=O)[O-])c2)ccc1O | 1.29
20 | COCCNCc1cccc(-c2ccc3nccc(Nc4cc(O)ccc4C)c3c2)c1 | 4.38

Row | SMILES | inhibition [%]
21 | Cc1ccc([N+](=O)[O-])cc1NC(=O)N(CC(O)c1ccccc1)C1CCCCC1 (stereo not given) | 2.38
22 | FC(F)(F)c1ccc2[nH]c(-c3cccc(-c4cccc(CNCC5CCCO5)c4)c3)nc2c1 (stereo not given) | 3.26
23 | O=C(Nc1ccc2c(c1)CCN2C1CCN(Cc2cccc3cc[nH]c23)C1)c1ccco1 (stereo not given) | 1.83
24 | CCOc1cc(Br)c(C(C)NC(=O)c2ccccc2)cc1OCC (stereo not given) | 1.97
25 | CCCNCc1ccc(-c2ccc(CN(CCOC)C(=O)/C=C/c3ccccc3C)cc2)nc1 | 6.86
26 | O=S(=O)(Nc1cc2c(cc1OCCCN1CCCCC1)CCNCC2)c1ccc(-c2ccc(Cl)cc2)cc1 | -0.37
27 | Cc1c(Cl)cccc1S(=O)(=O)Nc1ccc(CCN2CCC(N)CC2)cc1 | -2.13
28 | OC(CN1CCN(c2cccc(Cl)c2)CC1)C(c1ccccc1)c1ccccc1 (stereo not given) | -2.94
29 | CCCCCCCN1CC[C@@H](CCCc2ccnc3ccc(OCCN4CCNCC4)cc23)[C@@H](CC)C1 | 0.64
30 | N=c1c(C(=O)NCc2ccccc2)cc2c(=O)n3ccccc3nc2n1CCc1ccccc1 | 2.34
31 | O=C(Nc1ccccc1)N(Cc1ccc(-c2cccc(CNCc3ccc4c(c3)OCO4)c2)cc1)C1CCN(Cc2ccccc2)CC1 | 2.9
32 | Cc1cc(C)cc(OCC(O)CN(CCN2CCOCC2)C(=O)Nc2ccc(Br)cc2)c1 (stereo not given) | 13.4
33 | O=C(Nc1ccc2ccccc2c1)N(CCCn1ccnc1)Cc1csc(-c2ccc(CNCc3ccccc3)cc2)n1 | 1.63
34 | CC(C)CCNCc1c(O)ccc2ccccc12 | 3.37
35 | O=C(C=Cc1ccc(Cl)c(Cl)c1)NCCCCCN1CCC(CCNC(=O)c2ccc3c(c2)OCO3)CC1 | 5.57
36 | CCCC(=O)c1cnc2c(I)cccc2c1Nc1ccccc1C | 3.57
37 | CCCCCCNC(=O)C1Cc2c([nH]c3ccc(Br)cc23)C2(CCN(CCc3ccccc3)CC2)N1 (stereo not given) | 9.91
38 | Cc1ccoc1C(=O)Nc1cccc(-c2cccc(-c3nc4ccccc4[nH]3)c2)c1 | 5.58
39 | O=C(NCC1CCC(C(=O)NC2CCCc3ccccc32)CC1)c1ccc(O)c(-c2ccc(Cl)c(Cl)c2)c1 (stereo not given) | 4.27
40 | Cc1nc(Nc2ccc(C)c(Cl)c2)c2c(C)noc2n1 | 4.71
